This is part of a sample that, as a whole, favours compounds with a hit. Of some 79,000 tested, about 15% had one in any assay. Values without a mark were called inactive. Calls of active or inactive are those of the source. Cut-off read from the data, not from the text of the source: active = growth inhibition above about 70%; inactive = the rest.
Test: NCI Yeast Anticancer Drug Screen. Data for the sgs1 mgt1 strain (AID 161);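 note: 0% = growth of cultures given vehicle only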
Conditions: S. cerevisiae sgs1 mgt1 strain, at 50.0 µM (retest, dose inferred, filed as 5.0), active compounds read high
In short: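 Inhibition of yeast growth, normalised to vehicle-treated controls, is reported for a strain bearing genetic alterations in DNA damage repair.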

Row | SMILES | growth inhibition
1 | C=CC(=O)N1C/C(=C\c2ccc(F)cc2)C(=O)/C(=C/c2ccc(F)cc2)C1 | 88% (active)
2 | CCOc1ccc2c(c1)n([O-])c1ccccc1[n+]2=O | 99% (active)
3 | O=C(/C(Cl)=N/O)c1ccccc1 | 99% (active)
4 | O=C(NC1CCN(Cc2ccccc2)CC1)c1ccc(I)cc1 | 87% (active)
5 | O=C1c2ccccc2CCC1C(O)(C(F)(F)F)C(F)(F)F (stereo not given) | 7%
6 | O=C(C(=O)n1ncc(Cl)c(Cl)c1=O)n1ncc(Cl)c(Cl)c1=O | 8%
7 | OC1OCC(OCc2ccccc2)C(OCc2ccccc2)C1OCc1ccccc1 (stereo not given) | 68%
8 | CN1CCC(OC(=O)c2ccc3ncccc3c2)CC1 | 13%
9 | CCC(c1ccc(O)cc1)C(CC)c1ccc(OCC(N)=O)cc1 (stereo not given) | 7%
10 | CCCCCCCC(=O)O[C@H]1[C@H]2[C@@H](CC1(C)C)C(=O)[C@]13O[C@H]1C(=O)[C@]1(CO1)[C@]23C | 98% (active)
11 | CN1CCCN(C)C1c1cc([N+](=O)[O-])ccc1O | 96% (active)
12 | CCOC(=O)C[n+]1c(C)sc2ccccc21 | 54%
13 | O=C(O)C(CCc1cccc2ccccc12)c1ccccc1 (stereo not given) | 98% (active)
14 | O=C1C(Cl)=C(Cl)C(=O)C2CC=CCC12 (stereo not given) | 99% (active)
15 | Nc1n[nH]c(=O)c2cccnc12 | -13%
16 | OC(CBr)c1cc(-c2ccccc2)nc2ccccc12 (stereo not given) | 97% (active)
17 | O=C(O)CCCc1ccc2c(c1)CC1(C2)Cc2ccc(CCCC(=O)O)cc2C1 | 38%
18 | CC1=Nc2ccccc2/C1=C\c1c(C)[nH]c2ccccc12 | 97% (active)
19 | CC(=O)C(C(=N)C#N)C(=O)Nc1ccccc1 (stereo not given) | 7%
20 | COc1ccc2nc3cc(Cl)ccc3c(NCCC[N+](C)(C)CCCCCCCCCC[N+](C)(C)CCCNc3c4ccc(Cl)cc4nc4ccc(OC)cc34)c2c1 | 98% (active)

Row | SMILES | growth inhibition
21 | Oc1cc(Cl)cc2c1-c1ccc(Cl)cc1C2O (stereo not given) | 97% (active)
22 | CC1(C)OC(=O)C(=NNc2ccccc2[N+](=O)[O-])C(=O)O1 | 16%
23 | Clc1ccc(OCC2CO2)c(Cl)c1 (stereo not given) | 82% (active)
24 | O=c1ccc([N+](=O)[O-])c[nH]1.[Ag] | 98% (active)
25 | O=C1CSC(c2c[nH]c3ccccc23)N1c1cccc(Cl)c1 (stereo not given) | 87% (active)
26 | Fc1cccc(NC(=S)SCc2ccco2)c1 | 80% (active)
27 | S=c1[nH]nc(SCc2ccc(Cl)c(Cl)c2)c2[nH]cnc12 | -14%
28 | Cc1c(Cl)cccc1NC(=O)/C(Cl)=C(\Cl)C(=O)O | 74% (active)
29 | Nc1ccc2ccc3cccc4ccc1c2c34 | 98% (active)
30 | O=C(C(/C=N/C(=S)NCc1ccccc1)=C(/O)c1ccccc1)c1ccccc1 | 61%
31 | C/C(=N\NC(=S)Nc1ccc(Cl)cc1)c1nc2ncccc2[nH]1 | 96% (active)
32 | O=C(/C=C\c1ccc(Cl)c(Cl)c1)c1cccs1 | -25%
33 | CC12CC(O)C3C(CCC4CCCCC43C)C1CC/C2=N/O (stereo not given) | 1%
34 | CCCn1cc2c(SC)nc(SC)nc2n1 | 10%
35 | Cc1ccc(C2(O)c3ccccc3-c3ccccc32)cc1 | 99% (active)
36 | C=CCc1ccc2c(C)cc[n+](C)c2c1O | 99% (active)
37 | COC(=O)c1nc(NC#N)[nH]c(=O)c1CCCCCc1cnc(NC#N)nc1 | 4%
38 | Cc1c2cnccc2c(C)c2c1c1ccccc1n2CCOC(=O)c1ccccc1 | 81% (active)
39 | C/C(=N/O)c1ccc2c(c1)C(C)c1ccccc1-2 (stereo not given) | -65%
40 | Oc1ccc2ccccc2c1I | 99% (active)

Same assay, conditions: S. cerevisiae sgs1 mgt1 strain, at 50.0 µM, active compounds read high

Row | SMILES | growth inhibition
41 | C=CC(=O)N1C/C(=C\c2ccc(F)cc2)C(=O)/C(=C/c2ccc(F)cc2)C1 | 90.2% (active)
42 | CCOc1ccc2c(c1)n([O-])c1ccccc1[n+]2=O | 99.2% (active)
43 | O=C(/C(Cl)=N/O)c1ccccc1 | 49.3%
44 | O=C(NC1CCN(Cc2ccccc2)CC1)c1ccc(I)cc1 | 74.6% (active)
45 | O=C1c2ccccc2CCC1C(O)(C(F)(F)F)C(F)(F)F (stereo not given) | -35.8%
46 | O=C(C(=O)n1ncc(Cl)c(Cl)c1=O)n1ncc(Cl)c(Cl)c1=O | 44.9%
47 | OC1OCC(OCc2ccccc2)C(OCc2ccccc2)C1OCc1ccccc1 (stereo not given) | 96.7% (active)
48 | CN1CCC(OC(=O)c2ccc3ncccc3c2)CC1 | 17.6%
49 | CCC(c1ccc(O)cc1)C(CC)c1ccc(OCC(N)=O)cc1 (stereo not given) | 89.8% (active)
50 | CCCCCCCC(=O)O[C@H]1[C@H]2[C@@H](CC1(C)C)C(=O)[C@]13O[C@H]1C(=O)[C@]1(CO1)[C@]23C | 92.7% (active)
51 | CN1CCCN(C)C1c1cc([N+](=O)[O-])ccc1O | 97.7% (active)
52 | CCOC(=O)C[n+]1c(C)sc2ccccc21 | 37.6%
53 | O=C(O)C(CCc1cccc2ccccc12)c1ccccc1 (stereo not given) | 99.5% (active)
54 | O=C1C(Cl)=C(Cl)C(=O)C2CC=CCC12 (stereo not given) | 99.6% (active)
55 | Nc1n[nH]c(=O)c2cccnc12 | -10.2%
56 | OC(CBr)c1cc(-c2ccccc2)nc2ccccc12 (stereo not given) | 41.8%
57 | O=C(O)CCCc1ccc2c(c1)CC1(C2)Cc2ccc(CCCC(=O)O)cc2C1 | -28.3%
58 | CC1=Nc2ccccc2/C1=C\c1c(C)[nH]c2ccccc12 | 85.2% (active)
59 | CC(=O)C(C(=N)C#N)C(=O)Nc1ccccc1 (stereo not given) | -22.7%
60 | COc1ccc2nc3cc(Cl)ccc3c(NCCC[N+](C)(C)CCCCCCCCCC[N+](C)(C)CCCNc3c4ccc(Cl)cc4nc4ccc(OC)cc34)c2c1 | 95.8% (active)

Row | SMILES | growth inhibition
61 | Oc1cc(Cl)cc2c1-c1ccc(Cl)cc1C2O (stereo not given) | 96.3% (active)
62 | CC1(C)OC(=O)C(=NNc2ccccc2[N+](=O)[O-])C(=O)O1 | 1.25%
63 | Clc1ccc(OCC2CO2)c(Cl)c1 (stereo not given) | 92.2% (active)
64 | O=c1ccc([N+](=O)[O-])c[nH]1.[Ag] | 99.1% (active)
65 | O=C1CSC(c2c[nH]c3ccccc23)N1c1cccc(Cl)c1 (stereo not given) | 87.3% (active)
66 | Fc1cccc(NC(=S)SCc2ccco2)c1 | 96% (active)
67 | S=c1[nH]nc(SCc2ccc(Cl)c(Cl)c2)c2[nH]cnc12 | 21.2%
68 | Cc1c(Cl)cccc1NC(=O)/C(Cl)=C(\Cl)C(=O)O | 99.7% (active)
69 | Nc1ccc2ccc3cccc4ccc1c2c34 | 48.5%
70 | O=C(C(/C=N/C(=S)NCc1ccccc1)=C(/O)c1ccccc1)c1ccccc1 | 98.2% (active)
71 | C/C(=N\NC(=S)Nc1ccc(Cl)cc1)c1nc2ncccc2[nH]1 | 85.2% (active)
72 | O=C(/C=C\c1ccc(Cl)c(Cl)c1)c1cccs1 | 92.2% (active)
73 | CC12CC(O)C3C(CCC4CCCCC43C)C1CC/C2=N/O (stereo not given) | 93.3% (active)
74 | CCCn1cc2c(SC)nc(SC)nc2n1 | 97% (active)
75 | Cc1ccc(C2(O)c3ccccc3-c3ccccc32)cc1 | 99.2% (active)
76 | C=CCc1ccc2c(C)cc[n+](C)c2c1O | 99% (active)
77 | COC(=O)c1nc(NC#N)[nH]c(=O)c1CCCCCc1cnc(NC#N)nc1 | -3.25%
78 | Cc1c2cnccc2c(C)c2c1c1ccccc1n2CCOC(=O)c1ccccc1 | 89.7% (active)
79 | C/C(=N/O)c1ccc2c(c1)C(C)c1ccccc1-2 (stereo not given) | 34.5%
80 | Oc1ccc2ccccc2c1I | 93% (active)

— PubChem BioAssay (NCI)
